The entries come from a sample that favours hits as a whole.
FECH block – blocks human mitochondrial ferrochelatase activity; P22830; purified FECH, Ni-mesoporphyrin absorbance 550 nm; calls only at 10 µM (by protocol); actives 3.3% (n = 20,000); AID 1671448;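 active = enzyme reaction rate more than 3 SD below the solvent-only control wells on the same plate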;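 also: lower slope than DMSO wells means FECH inhibition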
Target sequence (P22830 whole entry, looked up): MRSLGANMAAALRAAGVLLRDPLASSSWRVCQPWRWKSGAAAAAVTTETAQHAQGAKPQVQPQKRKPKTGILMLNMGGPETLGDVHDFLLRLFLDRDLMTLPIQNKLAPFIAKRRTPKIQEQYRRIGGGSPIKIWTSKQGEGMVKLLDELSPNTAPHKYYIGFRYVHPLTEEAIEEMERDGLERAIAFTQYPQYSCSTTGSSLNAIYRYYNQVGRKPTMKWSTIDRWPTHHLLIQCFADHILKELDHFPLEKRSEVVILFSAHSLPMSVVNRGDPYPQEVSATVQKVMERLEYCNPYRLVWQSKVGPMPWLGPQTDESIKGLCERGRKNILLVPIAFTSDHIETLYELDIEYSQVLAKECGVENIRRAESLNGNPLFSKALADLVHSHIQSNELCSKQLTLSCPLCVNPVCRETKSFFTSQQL
An asterisk follows results filed as active; i = inactive; + = active, no number.

SMILES | FECH block
CC(=O)Nc1ccc(S(=O)(=O)N2CCN(c3nc(C)cc(N4CCCCC4)n3)CC2)cc1 | +
CCCOC(=O)N1CCC2(CC1)N=C(Cc1ccc(OC)cc1)NC2=O | i
CC(C)OC(=O)c1cc2ccsc2n1CC(=O)NCc1ccccc1 | i
CCc1csc(CNC(=O)c2cc(C3CC3)[nH]n2)n1 | i
CCc1cc(Sc2ccc(NC(=O)Nc3ccccc3Br)cc2)n2nc(C)nc2n1 | i
CCOc1ccccc1CN(CC)C(=O)c1ccc2nccn2c1 | i
Cc1ccc(N(Cc2nc3nc(C)cc(C)n3n2)S(=O)(=O)c2ccc(C)cc2)cc1 | i
Cc1n[nH]c(C)c1CCCNC(=O)CCn1c(C)cc2ccccc21 | i
Cc1cc(NC(=O)c2cc3ccccc3o2)n(-c2ncnc3c2cnn3-c2ccc(F)cc2)n1 | i
Cc1cccc(N(Cc2nc3nc(C)cc(C)n3n2)C(=O)c2ccccc2)c1 | i
C=CCN(c1nc2nc(C)cc(C)n2n1)S(=O)(=O)c1ccc(Cl)cc1 | i
Cc1ccc(C2=CC(c3ccc(Cl)cc3)n3nc(NC(=O)c4ccccc4)nc3N2)cc1 (stereo not given) | +
COc1ccc(Cn2c(CNS(=O)(=O)c3ccccc3)nc3cccnc32)cc1 | +
CN(CCc1cn[nH]c1)c1cc(C(F)(F)F)nc(N2CCCC2)n1 | i
CC(C)NC(=O)c1nc[nH]c1C(=O)NC1CCCc2ccccc21 (stereo not given) | i
O=c1cc(CN2CCc3ccccc3C2)nc2nc(NCc3ccc(Cl)cc3)[nH]n12 | +
COc1cccc(Nc2nc(NCC(C)O)nc3c2cnn3-c2ccccc2)c1 (stereo not given) | i
Cc1cc(C2CCC2)nc(NCCN2CCCC2)n1 | i
CCc1c(C)nc2ncnn2c1Sc1ccccc1NC(=O)c1cccs1 | i
CCOC(=O)c1[nH]c2ccccc2c1CN1CCN(c2ncc(F)cn2)CC1 | +
CCN(CCc1nc2ccc(C)cc2[nH]1)C(=O)c1cnn2cc(CCO)cnc12 | i
Cc1cc(=O)[nH]c(NCCn2cnc(-c3ccccc3)c2-c2ccc(C)o2)n1 | i
CCC(=O)Nc1ccccc1-c1nnc(SCC(=O)Nc2cccc(Cl)c2Cl)[nH]c1=O | i
CC(=O)c1ccccc1C(=O)NCC1CCN(Cc2cccnc2)C1 (stereo not given) | i
Fc1ccc(Nc2nc(N3CCN(c4ccccc4)CC3)nc3c2cnn3-c2ccccc2)cc1 | i
SMILES | FECH block
CCn1c(=O)n(Cc2cccc(Cl)c2)c(=O)c2cnc(-c3ccc(OC)cc3)nc21 | +
COC(=O)C1C=CCN1C(=O)c1cc(COc2ccccc2)[nH]n1 (stereo not given) | i
CCc1nc(OCC(=O)NCc2ccc(Cl)cc2)c2c(-c3ccc(F)cc3)noc2n1 | i
COc1ccc(N2CCN(C(=O)c3nc4ccccc4n(C)c3=O)CC2)cc1 | i
CSc1ccc(-c2nc(C(N)=O)c3c(n2)n(-c2ccc(C)c(C)c2)c(=O)n3C)cc1 | i
CC(C)CC(=O)Nc1nc2n(n1)C(c1ccccc1Cl)C=C(c1ccc(Cl)cc1)N2 (stereo not given) | i
c1ccc(-c2ncn(CCc3cccs3)c2C2CCOC2)cc1 (stereo not given) | i
Cc1nc2nc(-c3ccccc3)nn2c(Sc2ccccc2NC(=O)c2ccccc2)c1C | i
COC(=O)c1ccc(OC)c(CN2CCN(Cc3ccc(F)cc3Cl)S2(=O)=O)c1 | i
CC(=O)c1cccc(NC(=O)Cn2c(C(=O)OC(C)C)cc3ccsc32)c1 | i
CCc1ccc(CNC(=O)c2nc(N3CCCC3)c3oc4ccccc4c3n2)cc1 | i
Cc1cc(NC(=O)CC(C)(C)C)n(-c2ncnc3c2cnn3-c2cccc(Cl)c2)n1 | i
CC(C)(C)NC(=O)c1ccccc1NC(=O)CN1c2ccc(F)cc2-c2ccccc2S1(=O)=O | i
CC(C)CCNC(=O)c1nc[nH]c1C(=O)NCc1ccccc1 | i
CCCc1ccc(-c2nccn2CCOC)o1 | i
O=C(CN1C(=O)c2ccccc2S1(=O)=O)Nc1ccc(Cl)cc1C(F)(F)F | i
CCc1c(C)nc2ncnn2c1Sc1ccc(NC(=O)C2CC2)cc1 | i
Cc1nnnn1-c1ccc(Cc2n[nH]c(Cc3ccccc3)n2)cc1 | +
Cc1ncc(-c2c(-c3ccccc3)ncn2CCN2CCCOC2=O)[nH]1 | +
Cc1ccc(NC(=O)CN2CCN(Cc3ccccc3C)S2(=O)=O)cc1 | i
CCCc1cc(=O)n2[nH]c(CNc3ccccc3F)nc2n1 | +
Cc1cc(NC(=O)CCc2ccccc2)n(-c2ncnc3c2cnn3-c2ccc(Cl)cc2)n1 | i
O=c1c2c(nc3nc(CNc4ccc(Cl)cc4)[nH]n13)CCC2 | +
Cc1cccc(CN2CCCN(CC(=O)Nc3c(C)cc(C)cc3C)S2(=O)=O)c1 | +
CC(=O)c1ccc(N2CCN(S(=O)(=O)c3cc(C(=O)N4CCCCC4)cs3)CC2)cc1 | i
SMILES | FECH block
CN(CCNC(=O)CC1CCN(S(=O)(=O)c2ccccc2)CC1)C1CCCCC1 | i
Cc1nc(C)c(CC(=O)N2CCC3(CC2)C(=O)Nc2ccccc23)c(=O)[nH]1 | i
CCCc1cc(=O)n2[nH]c(CNc3ccccc3OCC)nc2n1 | i
CCOC(=O)c1ccc(NC(=O)CN2CCCN(Cc3ccc(C)cc3)S2(=O)=O)cc1 | i
CCN1C(SCC(=O)Nc2cccc(C(F)(F)F)c2)=NS(=O)(=O)c2ccccc21 | +
CCn1cnnc1CCNC(=O)CN1CCOc2ccccc2C1 | i
CCc1ccccc1NS(=O)(=O)c1ccc2c(c1)CCN2C(=O)CCC(=O)N1CCCCCC1 | i
O=c1cc(CNc2ccccc2)nc2nc(NCc3ccc(F)cc3)[nH]n12 | i
CC(C)(C)CNC(=O)c1nc[nH]c1C(=O)NCc1ccccc1 | i
O=C(c1ccc2c(c1)OCO2)N1CCC(n2cc(C3CCCC3)nn2)CC1 | i
COc1ccc(CNc2nc3nc(CNc4ccccc4Cl)cc(=O)n3[nH]2)cc1 | i
Cc1cccc(N2CCN(c3ncc(NS(=O)(=O)c4cccc(C)c4)cc3C(=O)O)CC2C)c1 (stereo not given) | i
CC(C)C(=O)Nc1nc2n(n1)C(c1ccccc1Cl)C=C(c1ccc(Cl)cc1)N2 (stereo not given) | i
Cc1nnc(SCCCNC(=O)c2cn(-c3ccccc3)nn2)s1 | i
Cc1ccc2nc(CN(C)C(=O)C3CCCN(C4CCN(C)CC4)C3)[nH]c2c1 (stereo not given) | i
O=C1OCCCN1CCn1cnc(-c2ccccc2)c1-c1cccnc1 | i
CCOc1ccc(CNC(=O)COc2nc(CC)nc3onc(-c4ccc(F)cc4)c23)cc1 | i
O=C(Cc1ccccc1)Nc1nc2n(n1)C(c1ccccc1)C=C(c1ccccc1)N2 (stereo not given) | i
NCC1CCN(C(=O)c2ccc(NCc3ccncc3)cc2)C1 (stereo not given) | i
CCN(Cc1ccccc1)C(=O)CN1CCCN(Cc2ccc(Cl)cc2)S1(=O)=O | i
Cc1ccc2cc(-c3noc(CCC(=O)Nc4nccs4)n3)c(=O)[nH]c2c1 | i
CCc1ccc(N2C(=O)N(Cc3cc(F)cc(F)c3)c3ccccc3S2(=O)=O)cc1 | +
CCc1nc2nc(C)cc(NCc3ccc4c(c3)OCO4)n2n1 | i
CCOC(=O)C1CCN(S(=O)(=O)c2cc(N3C(=O)CCS3(=O)=O)ccc2C)CC1 | i
Cc1noc(C)c1CCNc1nccc(CCC(F)(F)F)n1 | i
O=C1CCC(=O)N1c1nc2n(n1)C(c1ccc(Cl)cc1)C=C(c1ccc(Cl)cc1)N2 (stereo not given) | i

Screening results: PubChem BioAssay, Corson Lab, School of Medicine, Indiana University
